PubChem BioAssay (Tox21)
Records with an inconclusive call do not appear. Entries that show only a call come without a potency. Values without a mark were called inactive. Calls of active or inactive are those of the source. Calls follow the shape of the full dose curve.

molecular target: Muscarinic acetylcholine receptor M1 (Homo sapiens) (UniProt P11229); assay: Cholinergic receptor muscarinic 1 (CHRM1) small molecule antagonists, cell-based qHTS assay (AID 1963588); conditions: CHRM1-CHO antagonist mode, calcium flux fluorescence; series mostly up to 61.5 µM; also: nearly all actives have a fitted effect of over 40% in size
Sequence (P11229 whole entry, looked up): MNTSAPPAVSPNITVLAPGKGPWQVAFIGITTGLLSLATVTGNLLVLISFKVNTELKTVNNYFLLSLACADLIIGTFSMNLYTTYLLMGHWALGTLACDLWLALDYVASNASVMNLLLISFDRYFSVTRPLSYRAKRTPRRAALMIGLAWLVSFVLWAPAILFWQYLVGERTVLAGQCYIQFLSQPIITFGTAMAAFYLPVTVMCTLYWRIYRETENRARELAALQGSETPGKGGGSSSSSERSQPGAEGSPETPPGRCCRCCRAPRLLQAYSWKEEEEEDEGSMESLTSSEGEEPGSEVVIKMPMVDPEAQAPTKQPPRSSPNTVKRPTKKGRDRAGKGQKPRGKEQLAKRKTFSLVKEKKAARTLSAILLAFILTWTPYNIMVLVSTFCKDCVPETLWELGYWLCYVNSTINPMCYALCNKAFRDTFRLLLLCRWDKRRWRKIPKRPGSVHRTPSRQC
Source text: National Center for Advancing Translational Sciences [NCATS]
Division of Preclinical Innovation [DPI]
U.S. Environmental Protection Agency [EPA]
National Institutes of Environmental Health Sciences [NIEHS]
National Toxicology Program [NTP]
U.S. Food and Drug Administration [FDA]
The CHRM1 is a muscarinic receptor. This receptor plays a crucial role in learning and memory processes and has long been identified as a promising therapeutic target for the improvement of cognitive decline in Alzheimer's disease (AD). The CHRM1-CHO cell line stably expressing human muscarinic acetylcholine receptor M1 (CHRM1) can be used for screening agonists and antagonists of interactions between CHRM1 and its ligands. The CHRM1-CHO Calcium Flux Assay is a homogeneous fluorescence-based assay for detecting the intracellular calcium level using FDSS kinetic plate reader system.
Tox21 Assay Protocol Summary:
CHRM1-CHO cells were dispensed at 1000 cells/3uL/well in 1536-well black-clear bottom plates using a Multidrop Dispenser. After the assay plates were incubated at a 37 C/5% CO2 incubator for 18 h, 3 uL of Dye Loading Buffer was transferred to the assay plate by a Flying Reagent Dispenser. The assay plates were incubated at 37 C for 1h. For antagonist mode, 23 nL of compounds dissolved in DMSO, positive controls or DMSO only was transferred to the assay plate by a pin tool. After 5 min incubation at room temperature, 1.5 uL of acetylcholine at 50nM was added to each well. The fluorescence intensity in the plates was measured using FDSS 7000EX kinetic plate reader for 3 min at 1 sec intervals. Each test compound was measured at 15 concentrations in three independent runs.
Potency is read from the fitted curve at half-maximal effect.

SMILES | Potency | activity, negative = inhibition
O=C(c1ccc(O)cc1)c1ccc(Cl)cc1 | inactive | –
CC(=O)CC(C)C | inactive | –
O=[N+]([O-])c1ccc(/C=N\O)o1 | inactive | –
CCN(CC)CCOC(=O)C(c1ccccc1)c1ccccc1 | 0.0103 µM (active) | –
COc1ccccc1OCC(O)CN1CCN(CC(=O)Nc2c(C)cccc2C)CC1 (stereo not given) | inactive | –
O=C(O)CCCCCCC(=O)O | inactive | –
CCCCCCCCCCCCCCCCCCN(C)C | inactive | –
COc1cc(C(C)C)ccc1C | – | 8.74% [at 12.6 µM]
O=C1c2ccccc2C(=O)C1c1ccc(Br)cc1 | inactive | –
OCCN(CCO)c1ccccc1 | inactive | –
O=C(/C=C/c1ccccc1)OC/C=C/c1ccccc1 | inactive | –
Nc1ccc(S(=O)(=O)O)cc1 | inactive | –
OC1(c2ccccc2)CCNCC1 | inactive | –
Cc1cc(C)n(CO)n1 | inactive | –
C=COCC1CCC(CO)CC1 (stereo not given) | inactive | –
COC(=O)N/N=C/c1c[n+]([O-])c2ccccc2[n+]1[O-] | inactive | –
CO/N=C(\C(=O)O)c1csc(NC(=O)CCl)n1 | inactive | –
Nc1cc(C(F)(F)F)ccc1S | inactive | –
CC(C)(C)OC(=O)c1ccccc1C(=O)O | inactive | –
O=C(O)c1cc(Cl)cc(Cl)c1 | inactive | –

SMILES | Potency | activity, negative = inhibition
COc1ccccc1Oc1c(NS(=O)(=O)c2ccc(C(C)(C)C)cc2)nc(-c2ncccn2)nc1OCCO | inactive | –
CCCC(=O)OCCC(C)C | inactive | –
O=C(O)c1cccc(-c2noc(-c3ccccc3F)n2)c1 | inactive | –
O=C(O)c1ccccc1Cl | inactive | –
Nc1c2c(nc3ccccc13)CCCC2O (stereo not given) | inactive | –
CC[C@@]1(O)C(=O)OCc2c1cc1n(c2=O)Cc2c-1nc1ccccc1c2/C=N/OC(C)(C)C | 20.5 µM (active) | –
COCCOCC(OC)OC | inactive | –
CCCCCCCC/C=C\CCCCCCCCOCCO | inactive | –
CCN(CC)C(=O)N(CC)CC | inactive | –
O=C1CCCCCCCCCCC(=O)OCCO1 | inactive | –
Nc1nc(-c2ccccc2)c(Br)c(=O)[nH]1 | inactive | –
CC(C)(C)c1n[nH]c(=S)n(N)c1=O | inactive | –
CCCCOC(=O)CC | inactive | –
Cc1cc(C(C)(C)C)c(O)c(C)c1Cn1c(=O)n(Cc2c(C)cc(C(C)(C)C)c(O)c2C)c(=O)n(Cc2c(C)cc(C(C)(C)C)c(O)c2C)c1=O | inactive | –
CCOc1cc([N+](=O)[O-])c(OCC)cc1N1CCOCC1 | inactive | –
COc1ccc(/C=C/S(=O)(=O)NC(=O)c2ccc(C)cc2Cl)cc1 | inactive | –
O=C(OCCCCCOC(=O)c1ccccc1)c1ccccc1 | inactive | –
CCOC(=O)CC(=O)c1cc(F)c(Cl)nc1Cl | inactive | –
CC(CO)(CO)C(=O)O | inactive | –
CCCCCCC(O)CCOC(C)=O (stereo not given) | inactive | –
